# The panel holds about 79,000 compounds, 15% with a hit somewhere; the sample as a whole holds those more often. A number with no mark means an inactive call. Activity calls are given as the source filed them. No stated cut-off is given here; in the data, active means growth inhibition above about 70%; inactive means the rest.
# Experiments:
# [1] = NCI Yeast Anticancer Drug Screen. Data for the rad50 strain (AID 155);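 further: 0% = growth of vehicle-only cultures of the same strain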; details: S. cerevisiae rad50 strain growth inhibition; at 50.0 µM; stronger effect = higher value
# Summary of the method: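 Compounds were tested on a yeast strain with an engineered DNA damage repair alteration; the reported value is growth inhibition normalised to vehicle treatment.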
# [2] = NCI Yeast Anticancer Drug Screen. Data for the mec2-1 strain (AID 157); details: S. cerevisiae mec2-1 strain, at 50.0 µM, stronger effect = higher value
# Summary of the method: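 Growth inhibition is read against vehicle-treated controls after compound exposure of the mec2-1 yeast strain, which is defective in DNA damage repair or cell cycle control.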
# [3] = NCI Yeast Anticancer Drug Screen. Data for the sgs1 mgt1 strain (AID 161);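 further: 0% = growth of cultures given vehicle only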; details: S. cerevisiae sgs1 mgt1 strain, at 50.0 µM, stronger effect = higher value
# Summary of the method: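 Compounds are added to genetically altered yeast, and growth is compared with cultures given vehicle alone to give percent inhibition.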
# [4] = NCI Yeast Anticancer Drug Screen. Data for the cln2 rad14 strain (AID 165);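 further: 0% = growth equal to vehicle treated cultures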; details: S. cerevisiae cln2 rad14 strain, at 50.0 µM, stronger effect = higher value
# Summary of the method: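 Growth inhibition, relative to vehicle-treated controls, is the read-out. The test organism is a yeast strain with defined genetic alterations, cln2 rad14.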
# [5] = NCI Yeast Anticancer Drug Screen. Data for the bub3 strain (AID 167); details: S. cerevisiae bub3 mutant strain, at 50.0 µM, stronger effect = higher value
# Summary of the method: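 Growth of a checkpoint-deficient yeast mutant is measured after compound exposure. Values represent inhibition relative to vehicle.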
# [6] = NCI Yeast Anticancer Drug Screen. Data for the mlh1 rad18 strain (AID 175); details: S. cerevisiae mlh1 rad18 strain growth inhibition; at 50.0 µM; stronger effect = higher value
# Summary of the method: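 Cells of a genetically altered yeast strain, deficient in DNA damage repair, were treated with compound. Their growth was then compared with that of vehicle-treated cultures to give inhibition.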
Structure (SMILES),growth inhibition [1],growth inhibition [2],growth inhibition [3],growth inhibition [4],growth inhibition [5],growth inhibition [6]
COc1ccc(CCN=C(N)CCl)cc1,11.8%,10.8%,7.4%,6.65%,18.9%,-2%
COC1OC(CO)C(O)C(O)C1Br (stereo not drawn),19.8%,13.9%,13%,31.7%,23.8%,21.2%
CCC(C)NS(=O)(=O)c1ccc(Cl)cc1 (stereo not drawn),18.4%,9.55%,6.45%,8.6%,5.85%,3.7%
O=c1[nH]c2ccccc2c2ccc(Br)cc12,17.4%,-6.1%,-2.65%,7.3%,-3%,18.5%
NC(=S)/N=C/C1=C(O)CCCC1=O,2.05%,5.95%,16.4%,17%,14%,11.2%
COC1=CC(=O)C(Cc2ccc3c(c2)OCO3)=CC1=O,13.2%,24.6%,15.7%,-9.45%,3.1%,34.5%
O=C(O)c1cc(Cl)ccc1-c1ccc(Cl)cc1C(=O)Nc1ccc2c(c1)Cc1ccccc1-2,91.3% (active),89.7% (active),94.6% (active),87.8% (active),85.3% (active),94.9% (active)
CC(C)(C)NC(=O)c1cccc(C(=O)NC(C)(C)C)n1,3.3%,-8%,-0.3%,-7.9%,-13.3%,-16.4%
COc1ccc2c(N=[N+]=[N-])c(-c3ccccc3)c(=O)oc2c1,11.8%,2.6%,35.6%,17.2%,3.15%,30.9%
CCN(CC)C(=O)COc1ccc(Cl)cc1,2.05%,-7.75%,-5.55%,-41.7%,-26.6%,-20.7%
C[C@]12CCC[C@H](O)[C@H]1O2,-6.45%,3.25%,-16.1%,0.55%,0.5%,-10.2%
CCOC(=O)C1=C(NC(C)=O)Sc2ccccc2C1,27.9%,6.6%,1.8%,-19.3%,2.45%,25%
COc1cc2c(cc1N)-c1ccc(N)cc1C2O (stereo not drawn),7.55%,3.65%,-9.05%,17.3%,17.1%,1.05%
CNc1ncnc2[nH]ncc12,18.4%,-0.85%,6.25%,-18.2%,-7.05%,1.35%
COC(=O)c1nc(N)nc(C(=O)OC)c1C(=O)c1ccccn1,-12.1%,-19.2%,1.65%,-20.2%,-11.3%,-1.75%
O=C1OCCCC1(Cc1ccccc1)Cc1ccccc1,44.6%,-7.7%,37.4%,-16.1%,39.6%,16.5%
Nc1c2c(nn1-c1ccccc1)C(=O)N(CCc1ccccc1)C2,0.25%,14.2%,-6.05%,-0.65%,-3.25%,-1.4%
Nc1cccc(/C=C/c2ccc([N+](=O)[O-])cc2)c1,-2.3%,24.6%,54.7%,-12.4%,30%,39.5%
C[N+](C)(C)CC(=O)N/N=C(/Cc1nc2ccc([N+](=O)[O-])cc2[nH]c1=O)C(=O)Nc1cc(C(F)(F)F)ccc1Cl,-13.2%,3.7%,3.35%,8.55%,-5.4%,16.2%

Structure (SMILES),growth inhibition [1],growth inhibition [2],growth inhibition [3],growth inhibition [4],growth inhibition [5],growth inhibition [6]
Nc1[nH]n(-c2ccccc2)c(=O)c1/C=N/C(=S)N=Nc1c(O)[nH]c2ccccc12,1.5%,-0.3%,41%,1.5%,9.35%,24.8%
CN(C)c1nc(Oc2nc(N(C)C)nc(N(C)C)n2)nc(N(C)C)n1,-21.8%,-26.6%,-30.9%,-8.5%,-21.4%,-31.9%
NC(=S)NNC(=S)NC(=O)c1ccco1,-39.8%,5.55%,5.05%,14.3%,22.1%,-18.7%
C/C=C(\C)c1cc(=O)c2c(C)cc3c(c2o1)C(=O)c1c(O)c(C2CC(C)(N(C)C)C(OC(C)=O)C(C)O2)cc(C2CC(N(C)C)C(O)C(C)O2)c1C3=O (stereo not drawn),17%,1.95%,9.8%,7.35%,8.15%,-59.6%
Cn1c2cc3ccccc3cc2nc2cc3c(cc21)c(Cl)c(=O)c1ccccc13,10%,-3%,12.8%,5.85%,-4.45%,-2.35%
COc1cc(NC=O)c2c(c1)SCC(=O)N2,-1.75%,-52.5%,-8.75%,6.7%,6.2%,-6.6%
O=S1(=O)NNC(=NCc2ccc(Cl)c(Cl)c2)c2ccccc21,11.2%,-11.8%,-6.15%,-1.4%,3.2%,-16.4%
CCN(CC)CC(C)=O,-31%,-58.3%,-82.5%,14.8%,-11.9%,-6.1%
O=C(COc1cc(Cl)ccc1Cl)NCc1ccc(Cl)cc1,15.2%,2.1%,12.6%,10.1%,34.1%,14.8%
Nc1nc(Cc2ccccc2)nc2[nH]ncc12,3.85%,6.3%,3.2%,-18.5%,-8.9%,-1.6%
O=S(=O)(CCS(=O)(=O)c1ccccc1)c1ccccc1,-11.4%,-10.2%,-22.9%,-41.5%,-15.3%,-0.1%
COc1ccc(C(CC(=O)O)c2ccc(OC)cc2OC)cc1 (stereo not drawn),-0.3%,0.8%,11.8%,-24.5%,0.85%,6.95%
CCC(CCN(C)C)(OC(C)=O)c1ccccc1 (stereo not drawn),10.4%,-0.55%,-3%,11.7%,30.9%,-15.8%
O=Nc1ccc(O)cc1Cc1ccccc1,-10.4%,-5.95%,-19.8%,-5.3%,5.1%,-1.5%
COC(=O)N/N=C(/CC1(O)C(=O)Nc2ccc([N+](=O)[O-])cc21)c1ccccc1 (stereo not drawn),48.3%,34.2%,36.5%,-3.2%,0.35%,40.8%
CC(=O)C1C(=O)C(=O)N(c2ccccc2C(C)C)C1=O (stereo not drawn),19%,6.55%,11.9%,21.4%,11.9%,29.5%
Cc1c(F)c(Br)c([N+](=O)[O-])c(C)c1[N+](=O)[O-],-7.15%,5.45%,-8.8%,-4.15%,-1.2%,-17.9%
C=CCNC(=S)NCc1ccc(Cl)cc1,21.3%,7.8%,22.7%,-46.6%,5.15%,12.1%
CN(C)Cc1cc(C(=O)/C=C/c2c(Cl)cccc2Cl)cc(CN(C)C)c1O,-32%,-17.6%,-3%,-31.2%,-0.75%,-18.9%

# Reference: PubChem BioAssay (NCI)
